We go through 92 compounds from PubChem BioAssay AID624169 (The Scripps Research Institute Molecular Screening Center, 2012).

Structures are written as SMILES. About 2,400 (0.67%) of roughly 360,000 compounds were called active. For the sample, actives were picked, then their nearest neighbours and some compounds at random. A number with no mark means an inactive call.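 How the source made its calls: active means activation above a run cutoff, the mean activation of all tested compounds plus 3 SD (cut at about 14% in these data); inactive means the rest.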

The target of this test is 5-hydroxytryptamine receptor 2A (Mus musculus) (UniProt P35363). Briefly: mouse Htr2a agonists via beta-arrestin recruitment, primary screen, cell-based, luminescence (AID 624169).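 Further: 0% = plate median of compound wells and 100% = 30 µM serotonin.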 The following applies: CHO-K1 mHTR2A beta-arrestin complementation, at 7.6 µM, active compounds read high, percent of 30 µM serotonin response. A general note: Arrestin recruitment assays detect the binding of arrestin to an activated receptor.
Sequence of 5-hydroxytryptamine receptor 2A (Mus musculus) (P35363 whole entry, looked up): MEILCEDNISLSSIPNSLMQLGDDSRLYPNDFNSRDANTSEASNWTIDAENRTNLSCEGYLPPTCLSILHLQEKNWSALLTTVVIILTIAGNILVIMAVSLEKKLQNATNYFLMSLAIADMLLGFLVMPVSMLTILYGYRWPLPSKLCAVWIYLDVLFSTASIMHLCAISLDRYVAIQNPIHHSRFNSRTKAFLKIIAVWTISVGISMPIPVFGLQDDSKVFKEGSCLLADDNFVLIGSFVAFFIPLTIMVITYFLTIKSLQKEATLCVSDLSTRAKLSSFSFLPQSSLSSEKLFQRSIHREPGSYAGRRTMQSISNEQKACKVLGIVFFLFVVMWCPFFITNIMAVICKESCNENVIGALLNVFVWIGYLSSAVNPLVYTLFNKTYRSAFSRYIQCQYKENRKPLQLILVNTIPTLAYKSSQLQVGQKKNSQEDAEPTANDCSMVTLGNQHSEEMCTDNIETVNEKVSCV
`Cn1c2c(c(=O)n(C)c1=O)C(c1cccc([N+](=O)[O-])c1)Nc1ccccc1O2` (configuration not stated): the activation is -3.64%.
With `CSc1ncnc2c1ncn2CCCNCc1cccs1` the figure was 19.2% (active).
With `CC(=O)c1ccc(OCC(O)CN2CCN(S(=O)(=O)c3cccc(Br)c3)CC2)cc1` (configuration not stated) the figure was 1.8%; with `CCOC(=O)c1cc(-c2sc(NC(=O)c3ccccc3)nc2C)n(Cc2ccccc2)n1`, -1.51%; with `O=C(Nc1ccc(Cl)cc1)c1csc([C@H]2C[C@H](O)[C@@H](CO)O2)n1`, 4.98%.
On to `S=C(Nc1ccc(Cl)cc1Cl)N1CCCC1`, for which the activation was -3.15%.
On to `O=Cc1cn(CCOc2ccc(F)cc2)c2ccccc12`, for which the activation was -3.3%.
On to `COc1ccc(C(C)=O)cc1COC(=O)Cn1cnc2ccccc2c1=O`, for which the activation is 16.5% (active).
In the case of `CC1(C)CC(=O)C=C(c2ccccc2CO)C1=O`, the activation was 3.89%.
On to `CCc1ccc2nc(Nc3ncc(C(C)=O)c(C)n3)nc(C)c2c1`, for which the activation is -1.39%.
With `COc1cccc(C2c3[nH]c4ccccc4c3CCN2Cc2cccc(C)n2)c1` (configuration not stated) the figure was -2.83%.
In the case of `O=C(Nc1ccccc1C(=O)O)c1ccc(N2C(=O)C3CC=CCC3C2=O)cc1` (configuration not stated), the activation is -7.43%.
`CCOc1ccc(/C=C/C(=O)OCC(=O)c2ccccc2OC)cc1OC`: the activation was -3.76%.
With `Cc1ccc(Cc2c(C)nc3nc(SCC(=O)NCCN4CCOCC4)nn3c2C)cc1` the figure was -7.66%.
Regarding `O=S(=O)(Cc1cc(Cl)nc(-c2cccnc2)n1)c1ccccc1`, the activation was -2.49%.
In the case of `CCC(C)c1ccc(O)c(/C=N/O)c1` (configuration not stated), the activation is -3.25%.
Consider `CS(=O)(=O)c1ccc2nc(NC(=O)C3CCCCC3)sc2c1`, for which the activation was 14.9% (active).
With `COc1ccc(-c2nnc3n2CCCCC3)cc1` the figure was -2.42%.
As for `COC(=O)C[C@H]1C[C@@H]2c3cc(NC(=O)Nc4ccccc4)ccc3O[C@@H]2[C@@H](CO)O1`, the activation is 2.06%.
Take `Cc1ccc(S(=O)(=O)N2CCN(Cc3cccc(C)c3O)CC2)cc1`: the activation is -3.27%.
With `O=C1Cc2cc(S(=O)(=O)Nc3cccc(F)c3)ccc2N1`, the activation was -4.43%.
Take `Cc1ccc(NC(=O)CSc2nnc(CNC(=O)c3ccccc3F)o2)cc1`: the activation is -0.39%.
With `COc1ccc(C(=O)Nc2c(N)nc(SCC(=O)N3CCC(C)CC3)[nH]c2=O)cc1OC` the figure was 3.82%; with `Cc1cc([N+](=O)[O-])c(NC2CCCCC2)c([N+](=O)[O-])c1`, 0.25%; with `COC(=O)CC(=O)N1CCN(c2ccc(Cl)c(Cl)c2)CC1`, 34.5% (active).
The figure for `Cc1ccc(NS(=O)(=O)c2cccs2)cc1S(=O)(=O)N1CCCCCC1` is -1.7%.
For the compound `COc1ccccc1CNC(=O)[C@@H]1CCCN1C(=O)[C@@H]1Cc2ccccc2CN1C(=O)OC(C)(C)C`, the activation was -8.22%.
On to `Cc1cccc(CNC(=O)c2sc(=O)n(Cc3ccccc3C)c2C)c1`, for which the activation was -9.77%.
In the case of `Cc1cc(OCCCC(=O)NCCN2C(=O)S/C(=C\c3cccnc3)C2=O)ccc1Cl`, the activation is 8.37%.
As for `O=C(CNC(=O)c1cc(=O)[nH]c2ccccc12)Nc1ccc(F)c(F)c1`, the activation was -0.64%.
For the compound `COc1ccc(-c2nnc(SC(C)C(=O)NC3CC3)o2)cc1` (configuration not stated), the activation is -2.06%.
Regarding `CCCCNS(=O)(=O)c1ccc2nc(SCC(=O)Nc3cc(C)cc(C)c3)[nH]c2c1`, the activation is 12.2%.
Turning to `CC(=O)Oc1ccc2c(=O)oc(-c3ccc([N+](=O)[O-])cc3)nc2c1`, the activation was 6.81%.
With `O=C(CCS(=O)(=O)c1cccc2nsnc12)N1CCN(c2ccccc2F)CC1` the figure was 4.25%; with `O=C(Nc1cc(=O)[nH]c2ncnn12)c1ccccc1Cl`, 16.4% (active).
As for `O=C(O)C1C2C=CC(O2)C1C(=O)Nc1ccccn1` (configuration not stated), the activation was -3.53%.
Take `COc1ccc2c(c1)C(=C(C#N)C#N)C(=O)N2CCc1ccccc1`: the activation was -0.11%.
`CSc1ncnc2c1ncn2CCCNCc1ccco1`: the activation is 5.16%.
With `COC(=O)Cn1nc(-c2ccccc2)c2cc(Cl)ccc21` the figure was 18.3% (active); with `Cc1ccc(CCNC(=O)CN2C(=O)CSc3ccc(S(=O)(=O)N4CCOCC4)cc32)cc1`, -3.24%; with `CC(=O)C1=C(O)C(=O)N(c2ccc(S(N)(=O)=O)cc2)C1c1ccccc1F` (configuration not stated), 3.54%.
`COc1ccc(CCNC(=O)C2CCCN2C(=O)Nc2ccccc2)cc1OC` (configuration not stated): the activation is -3.12%.
Turning to `Cc1ccccc1CSCC(=O)NC(=O)NC(C)(C)C`, the activation was 19.9% (active).
With `COC(=O)c1ccc(CSc2nncn2C)cc1` the figure was 4.16%; with `CC(=O)NS(=O)(=O)c1ccc(NC(=O)C2C3C=CC(C3)C2C(=O)O)cc1` (configuration not stated), 2.61%; with `C#CCSc1nnc(-c2sc3ccccc3c2Cl)o1`, 3.02%.
With `Nc1c(C(=O)O)cnn1-c1ccccc1`, the activation is 2.02%.
Turning to `CCn1cc(C(=O)OCC(=O)Nc2cccc(C)c2)c(=O)c2ccc(C)nc21`, the activation is 20.9% (active).
In the case of `Cc1c(C(C)(C)O)[nH]c2ccc(C#N)cc12`, the activation is 3.5%.
`CCOC(=O)N1CCC(Nc2c(NCCCN3CCN(c4ccc(OC)cc4)CC3)c(=O)c2=O)CC1`: the activation is 4.04%.
As for `Nc1cc(C(=O)N2CCN(c3ccccc3Cl)CC2)ccc1N1CC2CC(C1)c1cccc(=O)n1C2` (configuration not stated), the activation was 17.7% (active).
In the case of `Cc1ccc(C)c(NC(=O)C(c2ccccc2)N2CCN(CC(=O)NC3CC3)CC2)c1` (configuration not stated), the activation was 1.96%.
On to `CN1C(=O)c2ccc(NC(=O)c3c(F)c(F)c(F)c(F)c3F)cc2C1=O`, for which the activation was 5.38%.
As to `COc1ccc(C)cc1NC(=O)CSc1nc(SC)ns1`, the activation is -0.61%.
The figure for `O=C(O)CN(Cc1ccco1)S(=O)(=O)c1ccc(F)cc1` is -0.4%.
`COc1ccc(S(=O)(=O)NC(C)c2ccccc2)cc1C(=O)N1CCCCC1` (configuration not stated): the activation was 4.88%.
With `c1ccc(-c2nnc3n2NC(c2ccc4c(c2)OCO4)S3)cc1` (configuration not stated) the figure was -0.81%; with `Cc1ccc2c(c1)NCC(C(=O)NC1CCC(C)CC1)O2` (configuration not stated), 16.6% (active); with `CC(=O)N1c2ccc(S(=O)(=O)N3CCC(C(=O)NCc4ccc(F)cc4)CC3)cc2CC1C` (configuration not stated), 5.7%.
For the compound `COc1ccc(CN2CCN(C(=O)CCC(=O)Nc3nnc(C(C)C)s3)CC2)cc1F`, the activation is 10.4%.
Turning to `COC(=O)c1ccc(NS(=O)(=O)c2cc3c4c(c2)C(C)C(=O)N4CCC3)cc1` (configuration not stated), the activation was 2.55%.
On to `CCOC(=O)[C@]12CCCC=C1N(Cc1ccc3c(c1)OCO3)C(=O)[C@H](CC(=O)NCc1cccs1)C2`, for which the activation was 23.4% (active).
The figure for `N=C1c2ccccc2-c2ccccc21` is 3.53%.
For `CC(C)CN(C(=O)c1cccc(S(=O)(=O)N2CCCCC2)c1)C1CCS(=O)(=O)C1` (configuration not stated), the activation was 3.09%.
With `CCOC(=O)c1sc(NC(=O)CSc2n[nH]c(CC)n2)nc1C`, the activation is -3.89%.
`CCCOc1ccc(Cl)cc1Nc1nc(NCCO)nc(N2CCCC2)n1`: the activation was 0.98%.
Take `Oc1ccc(CN2CCN(c3ncccn3)CC2)cc1`: the activation is 30.1% (active).
`CN1CCN(C(=O)/C(=C\c2cccs2)NC(=O)c2cccs2)CC1`: the activation is -0.61%.
As for `Cc1[nH]c2ccccc2c1CCN(Cc1cccs1)C(=S)NC(C)(C)C`, the activation is 24.1% (active).
For `O=c1oc(-c2ccco2)nc2sc3c(c12)CCCCC3`, the activation was -3.64%.
On to `COc1ccc(NC(=O)C(NC(C)=O)C(=O)NCc2ccccc2Cl)cc1` (configuration not stated), for which the activation was -1.72%.
`CN(c1ccc(O)cc1)c1nc(-c2cccnc2)cs1`: the activation is -2.76%.
With `COc1ccc2[nH]cc(CCN3C(=O)c4ccc(C(=O)O)cc4C3=O)c2c1`, the activation was 19.3% (active).
Take `CC(C(=O)N1CCc2ccccc21)N(C)CC(=O)Nc1ccc(F)cc1` (configuration not stated): the activation is -3.41%.
With `CC(=O)Nc1ccc(C(=O)N(C2=NC(C)CS2)c2ccc(Cl)cc2)cc1` (configuration not stated), the activation is -3.34%.
The figure for `O=C(Nc1cccc2cccnc12)c1ccc2sc([C@H]3C[C@H](O)[C@@H](CO)O3)nc2c1` is 16.7% (active).
Turning to `O=C(NC(c1ccc(Cl)cc1)c1cnccn1)C1CCN(Cc2ccc(Cl)cc2)CC1` (configuration not stated), the activation is -6.28%.
Consider `Cc1ccc2cc(CCNC(=O)c3ccc4c(c3)OCO4)c(=O)[nH]c2c1`, for which the activation was 5.29%.
The figure for `Cc1ccc(C(=O)NC2CC(C)(C)NC(C)(C)C2)c(C)c1` is 3.41%; for `Nc1c(N(Cc2ccco2)C(=O)c2cccc(F)c2)c(=O)[nH]c(=O)n1Cc1ccccc1` it is 16.4% (active); for `O=C1CCC(C(=O)Nc2ccc(OC(F)F)cc2)N1` (configuration not stated) it is 2.5%.
With `CCCCNC(=O)C[C@@H]1C[C@@]2(C(=O)OCC)CCC=C2N(Cc2ccco2)C1=O`, the activation is -3.77%.
Turning to `CCCCN1CC(N2CCN(Cc3cccc(C)c3)CC2)CS1(=O)=O` (configuration not stated), the activation is 12.1%.
For `Cn1c2c(c(=O)n(C)c1=O)C1c3ccccc3OCC1C(C)(C)O2` (configuration not stated), the activation is -0.33%.
For the compound `CC(C)c1nnc(NC(=O)CCC(=O)N2CCN(c3cccc(Cl)c3)CC2)s1`, the activation was 10.8%.
Turning to `CCCC(=O)N=c1sc2cccc(F)c2n1C`, the activation is 39.7% (active).
`COc1cccc(OC)c1C(=O)N1CCN(Cc2ccccc2F)CC1`: the activation was 2%.
Turning to `N#Cc1c(-c2ccc(F)cc2)cc(C2CC2)nc1SCC(=O)c1cccs1`, the activation is 4.09%.
With `CO/N=C/CC(=O)c1ccc(OC)cc1` the figure was 21.9% (active).
In the case of `N#CCSc1nn(-c2ccc(F)cc2)c(=S)s1`, the activation is 15.4% (active).
In the case of `COc1cc(Cl)ccc1OCc1cc(C(=O)N(C)CCc2c(C)n[nH]c2C)no1`, the activation was -10.7%.
`COC(=O)c1ccc2nc(-c3cccc(Br)c3)c(Cc3ccc(OC)cc3C)n2c1`: the activation is -0.25%.
